A selection: hits, their analogues and other compounds. The true share with any hit is near 11%.
Pf growth 48h – inhibits P. falciparum growth in the first generation, 48 h; AID 504832; 310,000 compounds, 5.9% hits; P. falciparum luciferase growth in erythrocytes, 48 h; Potency, µM (top dose mostly 28.7 µM), without a hit: top-dose activity change, negative = inhibition, usual class: inhibitors; further: on the % scale 0 is the no-effect control and ±100 the full control effect
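In quantitative HTS format, infected erythrocytes bearing luciferase-reporter parasites were treated for a single generation at 37 C. Luminescence after adding detection reagent served as the growth measure.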
AMA1-RON2 inh – AMA1-RON2 (P. falciparum) interaction inhibition | AlphaScreen AMA1-biotinylated RON2 peptide binding | Potency, µM (series often up to 58.2 µM), inactives show at the highest dose activity change, negative = inhibition, actives largely listed as inhibitors | 360,000 compounds, 0.2% hits | AID 720542;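 further: 0% = vehicle wells and -100% = peptide control; nearly all actives have a fitted effect of over 45% in size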
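AMA1 (3D7) with his tag at 25 nM final met compounds first, then biotinylated RON2 peptide at 25 nM; detection used donor plus acceptor beads, 10 µg/mL apiece, read by AlphaScreen after 30 min at room temperature.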
Sm TGR inh – inhibitors of Schistosoma mansoni thioredoxin glutathione reductase; Q962Y6; purified TGR, DTNB reduction, TNB absorbance 405 nm; Potency, µM (titrated, usually from 114 µM), for inactives: at the top dose activity change, negative = inhibition, actives largely listed as inhibitors; 360,000 compounds, 3% hits; AID 485364; further: on the % scale 0 is the no-effect control and ±100 the full control effect; nearly all actives have a fitted effect of over 60% in size
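First, TGR (20 nM dispensed) and NADPH were mixed with compound. Second, a 15 min room-temperature incubation followed. Third, further NADPH and then DTNB were added to start the reaction. Finally, TNB absorbance was monitored kinetically.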
NS1 inh – influenza NS1 inhibition | Potency, µM (series often up to 46.1 µM), for inactives: at the top dose activity, positive = more growth | 270,000 compounds, 0.4% hits; calls by dose curve; further: actives are rising curves; nearly all actives have a fitted effect of over 50% in size
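S. cerevisiae expressing influenza A NS1, grown in glucose, washed, then diluted 1:100 into pH 6.0 -URA galactose medium with 23 nl compound. Growth recovery read as OD600; NS1-free strain serves as control.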
Pf growth 96h – inhibits malaria parasite growth, 96 h; P. falciparum luciferase reporter growth, 96 h; Potency, µM (top dose mostly 28.7 µM), for inactives: at the highest dose activity change, negative = inhibition, usual class: inhibitors; 320,000 compounds, 6.9% hits; AID 504834; further: on the % scale 0 is the no-effect control and ±100 the full control effect
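P. falciparum expressing integrated firefly luciferase, in erythrocytes at 2% hematocrit, 0.05% parasitemia, incubated with compounds 96 h at 37 C, 5% CO2. Growth inhibition read as loss of luminescence; two-generation exposure targets delayed-death apicoplast inhibitors.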
Active calls of the source: *; ? = inconclusive; nt = not tested or not shown; [ ] = another dose, or the depositor's remark. Unless noted, the call rests on the fitted dose curve; in most records, active means well fitted curve in the direction sought with a large enough effect; inconclusive means small, poorly fitted or top-dose-only effect, or another doubt; inactive means no such curve, though single readings can be large; an effect the other way counts as inactive or inconclusive. Potency means the concentration at half of the fitted maximal effect.

SMILES | Pf growth 48h | AMA1-RON2 inh | Sm TGR inh | NS1 inh | Pf growth 96h
CC(=O)c1ccc(OCC(O)Cn2nnc3ccccc32)cc1 (stereo unspecified) | 7.4µM* | 34% | 0% | -7% | 32%
Cc1ccc(-n2ncc3c(NCc4ccco4)ncnc32)c(C)c1 | -12% | -4% | 40µM* | -21% | ?
CN(C(=O)c1cccc(NC(=O)Cc2cccc(NC(=O)C3CCN(C(=O)c4ccccc4)CC3)c2)c1)C1CCCC1 | nt | 8% | nt | nt | nt
COc1ccccc1CNC(=O)CC(c1ccc(C)cc1)N1Cc2ccccc2C1=O (stereo unspecified) | nt | nt | 14% | nt | nt
COc1ccc(C(C#N)=C2C=C(Cl)C(=NO)C=C2Cl)cc1 | nt | 22µM* | nt | nt | nt
CN(C)CCCN(C(=O)/C=C/c1cccs1)c1nc2ccc(F)cc2s1 | ? | -10% | 7% | nt | ?
COC(=O)CSc1nc2ncc(Cl)cc2[nH]1 | 25% | 6% | -14% | 0% | 13µM*
COc1ccccc1CNCCSc1nnnn1C | nt | nt | 1% | nt | nt
OCC1(CC2CCCCO2)CCN(Cc2nc3ccccc3[nH]2)CC1 (stereo unspecified) | -7% | 54% | 0% | 4% | 0%
COc1ccc2[nH]c(=O)c(CN(C(=O)c3cccc(Cl)c3)c3ccccc3OC)cc2c1 | nt | nt | 3% | nt | nt
CN(Cc1cnc2nc(N)nc(N)c2n1)c1ccc(C(=O)N[C@@H](CCC(=O)O)C(=O)O)cc1 | 0.043µM* | 3% | nt | -7% | 1.7µM*
CCOC(=O)c1ccc(NC(=O)c2c(N)n(Cc3ccccc3)c(=O)[nH]c2=O)cc1 | nt | 1% | nt | nt | nt
Nc1cn(C2OC(CO)C(O)C2O)c(=O)[nH]c1=O (stereo unspecified) | 8% | 8% | ? | 27% | ?
CCOc1cccc(CNc2ccc(O)cc2)c1OCc1ccc(Cl)cc1 | ? | 35% | 32µM* | -10% | -11%
COc1ccc(NC(=O)CN(C)CC(=O)NCCc2ccc(F)cc2)cc1 | 6% | 4% | 1% | nt | 1%
CCN(CC)CC(=O)N1CCCC(N2CCN(c3cccc(C(F)(F)F)c3)CC2)C1 (stereo unspecified) | 2% | 0% | 3% | 7% | 9.3µM*
CCOC(=O)C1=C(C)NC(C)=C(C(=O)OCC)C1C(=O)OCC(=O)NCc1ccco1 | nt | 0% | nt | nt | nt
c1ccc(-c2cnc(CSc3ncnc4sccc34)o2)cc1 | -1% | 35% | 10µM* | -62% | 25%
COC(=O)c1sc(-c2ccccc2)cc1NC(=O)c1cccc(Cl)c1 | nt | nt | 2% | nt | nt
COc1ccc(C(=O)c2sc(Nc3ccccc3)c(C(=O)Nc3ccc(OC)c(OC)c3)c2N)cc1 | 13µM* | -7% | 0% | 16% | ?
COc1ccc(C(=O)NCCCc2nc3ccccc3n2Cc2cc(C)ccc2C)cc1OC | 12µM* | -7% | -12% | -24% | 10µM*
COc1ccccc1/C=N\NC(=O)c1c(C)nc2ccc(Cl)cn12 | 32% | 33% | -2% | 4% | 24%
Cc1coc(=N)n1CC(=O)c1ccc(Cl)cc1 | 20% | 0% | 40µM* | 5% | 18%
O=C(CSCc1ccco1)N1CCc2ccccc21 | 123% | -13% | ? | -3% | ?
COC(=O)Cc1cn(-c2ncc(C(F)(F)F)cc2Cl)c2ccccc12 | nt | 22% | 43% | -96% | ?
SMILES | Pf growth 48h | AMA1-RON2 inh | Sm TGR inh | NS1 inh | Pf growth 96h
O=C(CSc1nnc(-c2cnccn2)n1Cc1ccco1)c1ccc(Cl)cc1 | ? | ? | 10µM* | -4% | -30%
CCCCN1C(=O)C(O)(CC(=O)c2ccc(C(C)(C)C)cc2)c2ccccc21 (stereo unspecified) | nt | nt | 1% | nt | nt
CC(C)(C)c1csc(NC(=O)Cc2ccc(S(=O)(=O)N3CCOCC3)s2)n1 | ? | 8% | -13% | nt | 10µM*
COc1cc(NC(=O)Cn2c(-c3cncs3)nc3ccccc32)cc(OC)c1OC | 2.3µM* | -6% | 3% | -142% | 18%
O=C(CNS(=O)(=O)c1ccc(Br)cc1)NCc1cccnc1 | 14% | 4% | 0% | -6% | -3%
Cc1ccc(NC2=C(N3CCOCC3)C(=O)c3ccccc3C2=O)cc1 | 2.1µM* | 24µM* | ? | 10% | 2.6µM*
CCCCCC(=O)Nc1nc(C)c(-c2csc(Nc3cc(Cl)ccc3C)n2)s1 | ? | -1% | -25% | 28% | ?
COc1ccccc1CNc1ncnc2c1nnn2C | nt | nt | -2% | nt | nt
CN1CCN(C(=O)C2CCCN(c3ncnc4c3nc3n4CCCCC3)C2)CC1 (stereo unspecified) | ? | -9% | -7% | -12% | 1%
O=C(Nc1ccccc1C(=O)N1CCCCC1)c1nsc2ccccc12 | nt | nt | 3% | nt | nt
O=C1CN=C(c2ccccc2)c2oc3ccc(Br)cc3c2N1 | 2% | -13% | -9% | 0% | 10%
COc1ccc(C(=O)NCCN2C(=O)S/C(=C\c3cccnc3)C2=O)cc1[N+](=O)[O-] | ? | -12% | -12% | -7% | ?
Cc1nn(-c2ccccc2)nc1-c1nnc(-c2ccc(C(F)(F)F)cc2)o1 | 0.26µM* | 13% | 28% | -2% | ?
CCOc1ccccc1CNc1ccc(O)cc1 | ? | 29% | nt | 13% | ?
COc1cccc(C2C(C(=O)c3sc(C)nc3C)=C(O)C(=O)N2CCN2CCOCC2)c1 (stereo unspecified) | ? | 2% | -16% | 7% | nt
COc1ccc(Nc2nc(N)c([N+](=O)[O-])c(NC3CCCCC3)n2)cc1 | ? | -27% | 13% | 11% | 10µM*
CC(=O)c1ccc(OCC(O)CNCc2ccc3c(c2)OCO3)cc1 (stereo unspecified) | 2.6µM* | -7% | -16% | -3% | -27%
C/C(=N/NC(=O)CNS(=O)(=O)c1ccccc1)c1ccc(Br)cc1 | ? | 8% | 6% | 4% | 13µM*
Cc1cc(-c2csc(N)n2)c(C)n1C | nt | 28µM* | ? | 19% | 10µM*
Cc1c2cnn(CC(=O)N3CCCCC3)c(=O)c2c(C)n1Cc1ccc(Cl)cc1 | nt | nt | -10% | nt | nt
O=C(N/N=C/c1ccc[nH]1)c1ccc(O)cc1 | 67% | 22% | 12% | 3% | 10µM*
Cc1ccc(NC(=S)NN2CCOCC2)c(C)c1 | 19% | -6% | -10% | 1% | 15µM*
O=C(CCCOc1ccccc1)N1CCN(C(=O)c2ccco2)CC1 | 15% | 8% | -6% | -4% | nt
CCOc1ccccc1C1CC(c2cccs2)=NN1S(C)(=O)=O (stereo unspecified) | -9% | 2% | 4µM* | 1% | -9%[5.75 µM]

Compound activity: PubChem BioAssay, National Center for Advancing Translational Sciences (NCATS)
